Hits are enriched below; roughly 7% of the tested compounds scored in any of these assays.
S2 tox = viability counter-screen for ATXN expression inhibitors. S2 cells (HEK-293 line with an ATXN2-luciferase reporter) viability, CellTiter-Fluor protease fluorescence, 24 h. Potency, µM (titrated, usually from 56.7 µM), usual class: cytotoxic. hit rate 0.49% among 400,000; further: potency means the concentration at half of the fitted maximal effect; nearly all actives have a fitted effect of over 40% in size
DRD3 agonist = activates the human D3 dopamine receptor. AID 652048. max activation, %. D3R DiscoveRx beta-arrestin cells, luminescence, 90 min. P35462. hit rate 0.58% among 410,000; in the data active means max activation above about 30%; further: 0% is about no effect
Target sequence (P35462 whole entry, looked up): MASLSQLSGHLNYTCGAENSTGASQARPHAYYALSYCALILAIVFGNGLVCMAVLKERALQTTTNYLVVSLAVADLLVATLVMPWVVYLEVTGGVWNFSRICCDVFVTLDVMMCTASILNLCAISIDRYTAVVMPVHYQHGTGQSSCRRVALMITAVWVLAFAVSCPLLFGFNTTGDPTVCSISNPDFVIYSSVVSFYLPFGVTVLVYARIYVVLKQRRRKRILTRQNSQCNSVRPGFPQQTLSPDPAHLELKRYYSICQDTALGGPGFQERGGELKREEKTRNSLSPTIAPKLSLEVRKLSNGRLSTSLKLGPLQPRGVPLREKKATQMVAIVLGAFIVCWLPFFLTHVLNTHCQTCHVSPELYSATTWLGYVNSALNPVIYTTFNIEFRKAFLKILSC
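Agonist mode: compounds and dopamine controls were applied to plated cells for 90 min at 37 degrees C after an overnight attachment at 1500 cells/well. Luminescent read-out followed 30 - 60 minutes at room temperature with DiscoveRx detection reagent.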
IL1B secr inh = inhibitors of inflammasome signaling (IL-1 beta secretion). THP-1 LPS/ATP IL-1B secretion, AlphaLISA, 16 h; hits give low values. hit rate 4.7% among 360,000. activity change, % at 57.5 µM; in the data active means activity change below about -50%; inconclusive means mostly about -30% to -49%; further: on the % scale 0 is the no-effect control and ±100 the full control effect
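Secreted IL-1B measured by AlphaLISA bead assay after 16 h compound exposure of THP-1 cells; compounds (final up to 57.5 uM) added 1 h before LPS (250 ng/mL) and ATP (1.25 mM) stimulation; lower signal means less secretion.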
ATXN2 expr inh = inhibitors of ATXN2 expression; hit rate 0.72% among 360,000; HEK-293 ATXN2-luciferase reporter, luminescence, 24 h; Potency, µM (titrated, usually from 57 µM), without a hit: top-dose activity change, negative = inhibition, usual class: inhibitors; further: potency means the concentration at half of the fitted maximal effect; on the % scale 0 is the no-effect control and ±100 the full control effect; nearly all actives have a fitted effect of over 55% in size
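ATXN2-luciferase reporter cells (luciferase flanked by upstream and downstream ATXN2 gene portions) were treated 24 h at 37 °C with compounds at up to 57 uM. SteadyGlo luminescence gave expression; GF-AFC fluorescence gave viability.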
Integrin act MD = activates integrin-mediated alleviation for muscular dystrophy | AID 624291 | hit rate 0.064% among 350,000 | alpha7betagal myoblasts, beta-gal FDG fluorescence, 48 h | Potency, µM (highest dose often 38.3 µM), without a hit: top-dose activation, hits mostly activators;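 further: potency means the concentration at half of the fitted maximal effect; 100% = response of the positive control SU9516; nearly all actives have a fitted effect of over 60% in size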
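alpha7betagal+/- myoblasts (passage 13, 250/well) treated 48 h at 37C with compounds at 1:260 dilution of DMSO stock. Lysed, then beta-galactosidase activity read as FDG fluorescence (ex 480/em 540) after 30 min, with pre-read for autofluorescence.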
DRD3 antagonist = blocks the human D3 dopamine receptor | hit rate 2.5% among 360,000 | max response, negative = inhibition, % | AID 652054 | D3R cells, DiscoveRx beta-arrestin luminescence, antagonist mode; hits give low values | P35462; in the data active means max response below about -50%; inconclusive means no clear call, values can overlap the other calls; further: on the % scale 0 is the no-effect control and ±100 the full control effect
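Cells expressing the human receptor were seeded at 1500 cells/well, incubated overnight at 37 degrees C in 5% CO2, then exposed to library compounds with dopamine controls for 90 minutes at 37 degrees C before luminescent detection.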
An asterisk follows results filed as active; [ ] = remark or other dose. Unless noted, the call rests on the fitted dose curve; in most records, active means well fitted curve in the direction sought with a large enough effect; inconclusive means small, poorly fitted or top-dose-only effect, or another doubt; inactive means no such curve, though single readings can be large; an effect the other way counts as inactive or inconclusive.

For O=C(C[n+]1cc(-c2ccc(F)cc2)n2c1CCC2)N1c2ccccc2Sc2ccccc21 the results were S2 tox inactive, DRD3 agonist -9, IL1B secr inh -50*, ATXN2 expr inh 9%, Integrin act MD 14% and DRD3 antagonist -12.
For CCOC(=O)C1(CCOc2ccccc2)CCN(Cc2ccc(OC)cc2)CC1 the results were S2 tox inconclusive, DRD3 agonist -12, IL1B secr inh inconclusive, ATXN2 expr inh 0%, Integrin act MD inconclusive and DRD3 antagonist -72*.
Screening O=C1CN(c2ccccc2F)C(=O)CN1c1ccccc1F returned S2 tox inactive, DRD3 agonist -1, IL1B secr inh 5, ATXN2 expr inh 4%, Integrin act MD 3% and DRD3 antagonist 6.
`O=C(Nc1ccccc1)C1=C[C@H](c2ccccc2)C[C@H](OCc2ccc(CO)cc2)O1` gave S2 tox inactive, DRD3 agonist 13, IL1B secr inh -21, ATXN2 expr inh 4%, Integrin act MD 9% and DRD3 antagonist 9.
Screening CC(C)(C)NC(=O)NC(=O)CN1CCN(S(=O)(=O)c2ccccc2)CC1 returned S2 tox inactive, DRD3 agonist 1, IL1B secr inh 38, ATXN2 expr inh -17%, Integrin act MD -8% and DRD3 antagonist 19.
For O=C(CNc1cccc([N+](=O)[O-])c1)NC(=O)NC1CCCCC1 the results were S2 tox inactive, DRD3 agonist 1, IL1B secr inh -52*, ATXN2 expr inh -21%, Integrin act MD -4% and DRD3 antagonist inconclusive.
Screening COc1cccc(C(=O)Nc2ccc3nc(SCC(=O)N4CCc5ccccc54)sc3c2)c1 returned S2 tox inactive, DRD3 agonist 0 and ATXN2 expr inh 12%.
`O=C(CCN1CCC(c2ccccc2)C1)c1ccccc1` (stereo not given) gave S2 tox inactive, DRD3 agonist -27, IL1B secr inh 3, ATXN2 expr inh 1%, Integrin act MD -27%[7.66 µM] and DRD3 antagonist inconclusive.
For Cc1cccn2c(=O)c(C=C(C#N)C#N)c(N3CCN(c4cccc(Cl)c4)CC3)nc12 the results were S2 tox inconclusive, DRD3 agonist -13, IL1B secr inh -75*, ATXN2 expr inh inconclusive, Integrin act MD -7% and DRD3 antagonist -16.
`Cc1ccc(F)cc1C(=O)N1CCCCC1c1cc(C(=O)NC(C)C)no1` (stereo not given) gave S2 tox inactive, DRD3 agonist 4, IL1B secr inh -56*, ATXN2 expr inh 1% and DRD3 antagonist 55.
`Cc1ccc(C(=O)Nc2cc3nn(-c4ccccc4)nc3cc2Cl)c(C)c1` gave S2 tox inactive, DRD3 agonist -5 and ATXN2 expr inh 4%.
For Cn1c(Cc2nc3ccccc3n2C)nc2ccccc21 the results were S2 tox inconclusive, DRD3 agonist 0, IL1B secr inh 0, ATXN2 expr inh 1%, Integrin act MD 18% and DRD3 antagonist 5.
For COc1cccc(CC(=O)Nc2ccc3c(c2)c(=O)n(C)n3-c2ccc(C(C)(C)C)cc2)c1 the results were S2 tox inconclusive, DRD3 agonist -8, IL1B secr inh -20, ATXN2 expr inh -39% and DRD3 antagonist -58*.
`Cc1cc(C[n+]2ncsc2N)c2ncccc2c1` gave S2 tox inactive, DRD3 agonist -5, IL1B secr inh -12, ATXN2 expr inh inconclusive, Integrin act MD -5% and DRD3 antagonist -17.
`Fc1ccc(NCc2nc3ccccc3n2CCOc2ccccc2Cl)cc1` gave S2 tox inactive, DRD3 agonist -9 and ATXN2 expr inh 4%.
Screening CCCNC(=O)C1(C)CCCN(Cc2ccc(C#N)cc2)C1 (stereo not given) returned S2 tox inactive, DRD3 agonist 9, IL1B secr inh 4, ATXN2 expr inh 8% and DRD3 antagonist 17.
Screening COc1ccc(C(=O)Cn2nc(CNc3ccc(Br)cc3)[n+]3c2CCCCC3)cc1 returned S2 tox inconclusive, DRD3 agonist -15, IL1B secr inh -80*, ATXN2 expr inh inconclusive, Integrin act MD 1% and DRD3 antagonist -26.
`COc1ccccc1OC(C)C(=O)Nc1ccc(S(=O)(=O)N2CCN(C)CC2)cc1` (stereo not given) gave S2 tox inactive, DRD3 agonist 8, IL1B secr inh 10, ATXN2 expr inh 0%, Integrin act MD -9% and DRD3 antagonist 19.
COc1ccccc1-c1oc2ccccc2c1C#CCCO was read as S2 tox inactive, DRD3 agonist 4, IL1B secr inh -24, ATXN2 expr inh -1%, Integrin act MD 0% and DRD3 antagonist 20.

High-throughput results from PubChem BioAssay.
